These results are taken from the supplement of paper PMC7156485.

Structures are written as SMILES. ± gives the standard deviation of the averaged measurements.
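Note: TDF denotes transformed human dermal fibroblasts of mesenchymal origin.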

The subject of this test is HCC1569. Nature of the test: cell number relative to DMSO (% of DMSO); higher = more cells (less growth inhibition / toxicity). As to conditions: concentration: 10 µM; 24 h. Put shortly:
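HCC1569 and TDF cells (800 per well, 384-well plates, RPMI with 10% FBS) were treated with compounds at 10 µM for 24 h at 37 °C, in triplicate. Cells were fixed in 3.7% formaldehyde and stained with a rabbit anti-H1.0 antibody, an AlexaFluor 647 secondary and DAPI; six fields per well were imaged at ×10. H1.0 nuclear intensity or cell number is expressed as percent of the plate DMSO control, taking the median of replicates. HCC1569 values were smoothed for positional effects.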
`CCCNC(C)C(=O)Nc1ccccc1C.Cl` (centres undefined) [Prilocaine hydrochloride] returned a cell number of 103.

`COc1ccc(Cl)cc1C(=O)NCCc1ccc(S(=O)(=O)NC(=O)NC2CCCCC2)cc1` [Glyburide] came in with a cell number of 107. For `Cc1nc(Nc2ncc(C(=O)Nc3c(C)cccc3Cl)s2)cc(N2CCN(CCO)CC2)n1` [Dasatinib] the value was 45.9; for `NCCCCC(NC(CCc1ccccc1)C(=O)O)C(=O)N1CCCC1C(=O)O` (centres undefined) [Lisinopril], 105; for `CC(=O)O.CSC(N)=NCCCC(N)C(=O)O` [S-Methyl-L-thiocitrulline acetate], 99.4. The molecule `CCCCCC=CCC=CCC=CCCCCCCC(=O)O` [8(Z), 11(Z), 14(Z)-Eicosatrienoic Acid] displayed a cell number of 97.9. For `Nc1nc(=O)c2ncn(COC(CO)CO)c2[nH]1` [Ganciclovir], the cell number was found to be 105 ± 4. The molecule `CN(C)CCC=C1c2ccccc2COc2ccccc21.Cl` [Doxepin hydrochloride] had a cell number of 100. For `Nc1ncnc2n[nH]c(Nc3ccc(F)cc3)c12` the value was 95.7. The result for `Br.CN1CCc2cc(O)c(O)cc2C(c2ccccc2)C1` (centres undefined) reads 105; that for `Oc1cc(O)c2c(c1)OC(c1ccc(O)c(O)c1)C(O)C2` (single isomer, unassigned; (+)) [(+)-Catechine], 102. The result for `O=C(O)c1cc(N(Cc2ccccc2O)Cc2cc(O)ccc2O)ccc1O` [Lavendustin A] reads 105; that for `CCC=CCC=CCC=CCC=CCC=CCCCC(=O)O`, 98; that for `CC(C)(S)[C@H](N)C(=O)O` [L-Penicillamine], 100. `CC(C)C1C2CCC(C2)C1N.Cl` (centres undefined) showed a cell number of 99.9.

As to `C=CCN1CCc2cc(O)c(O)cc2C(c2ccccc2)C1` (racemic), the cell number came out at 101.

As for `O=c1sn(-c2cccc3ccccc23)c(=O)n1Cc1ccccc1` [4-benzyl-2-(1-naphthyl)-1,2,4-thiadiazolidine-3,5-dione], the cell number came out at 94.9. Regarding `C=CC(N)CCC(=O)O` (racemic), the cell number was determined as 92.9. Turning to `CCCCCCCCCCCCCCCCC(=O)O` [Heptadecanoic acid], the cell number was 99.9. The molecule `Cl.NC(N)=NCCNS(=O)(=O)c1cccc2cnccc12` [HA-1004 hydrochloride] returned a cell number of 103.

As for `CN(CC=CC#CC(C)(C)C)Cc1cccc2ccccc12.Cl`, the cell number stood at 96.4. The result for `Cc1cn[nH]c1.Cl` [4-Methylpyrazole hydrochloride] reads 108; that for `CCCCCC=CCC=CCC=CCC1OC1CCCC(=O)O` (centres undefined) [5,6-Epoxyeicosatrienoic acid], 101.

`CCCCCCCCCCCCCC(=O)NC(C)C(O)c1ccccc1` [D-erythro MAPP] displayed a cell number of 104. The result for `Cc1onc(-c2ccccc2)c1C(=O)NC1C(=O)N2C1SC(C)(C)C2C(=O)[O-]` (centres undefined) [Oxacillin] reads 99.8. Molecule `CC(Cc1ccc(O)c(O)c1)(NN)C(=O)O.O` (centres undefined) [Carbidopa.H2O] returned a cell number of 103. For `O=c1onc2cnc3ccccc3n12` the value was 101; for `CN(C)NN=C1N=CN=C1C(N)=O` [Dacarbazine], 102; for `OCc1ccc(-c2nn(Cc3ccccc3)c3ccccc23)o1`, 102. For `COc1ccc2c(c1)c(CC(=O)O)c(C)n2Cc1ccc(F)cc1` [1-(4-Fluorobenzyl)-5-methoxy-2-methylindole-3-acetic acid] the value was 101; for `O=C(O)CCCCC=CCC(O)C=CC=CC=CC(O)CCCC(=O)O` (centres undefined) [20-Carboxy-leukotriene B4], 102. The result for `CCC(C)C(O)C(C)C(=O)C(C)C=C(C)CC(C)C1OC(=O)C1CC` (centres undefined) [Ebelactone B] reads 102.

For the molecule `O=C(NOCC(O)CO)c1ccc(F)c(F)c1Nc1ccc(I)cc1F` (centres undefined), the cell number turned out to be 105. The result for `CC(OC1OCCN(Cc2nc(=O)[nH][nH]2)C1c1ccc(F)cc1)c1cc(C(F)(F)F)cc(C(F)(F)F)c1` (centres undefined) [Aprepitant] reads 101. The result for `COc1ccc(-c2cnc3c(-c4ccsc4)cnn3c2)cc1` [VEGF Receptor 2 Kinase Inhibitor IV] reads 94.9; that for `O=C(O)C1CCCNC1` (racemic), 109; that for `NCC1OC(OC2C(CO)OC(OC3C(O)C(N)CC(N)C3OC3OC(CN)C(O)C(O)C3N)C2O)C(N)C(O)C1O` (centres undefined) [Neomycin], 99.58 ± 0.33. For `CNCC(O)c1ccc(O)c(O)c1.O=C(O)C(O)C(O)C(=O)O` (single isomer, unassigned; (-)) [(-)-Epinephrine bitartrate] the value was 100; for `CCCCCCC=CCCCCCCCC(=O)O` [9(E)-Hexadecenoic acid], 99.8.
